Assay results published in PubChem BioAssay (Tox21).
Several values for one entry are separate records, joined by “and”; a condition that tells them apart may be missing. Equal entries are not always repeated. Records with an inconclusive call do not appear. A call without a number means that no potency is given here. Some structures have more than one record in an assay (separate samples or runs), and their calls can disagree. Activity calls are given as the source filed them. Calls follow the shape of the dose curve; as a rule, active = well fitted curve in the direction sought with a large enough effect in the repeat runs; inconclusive = weak or mixed curves; inactive = no such curve, though single readings can be large; an effect the other way counts as inactive or inconclusive.

Columns and labels:
[1] = A CellTox Green Cytotoxicity Assay to monitor cytotoxicity in HEK293 cells - 40 hour (AID 1224871); also: nearly all actives have a fitted effect of over 45% in size; also: potency is read from the fitted curve at half-maximal effect
Method in brief: (§1)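 Nonlytic real-time cytotoxicity: HEK293 + CellTox Green reagent plated, 5 h preincubation, pintool compound addition (23 nL in DMSO), 37 C for 40 h, fluorescence measured at successive time points.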

[2] = qHTS RealTime-Glo MT Cell Viability Assay in HEK293 cells - 40 hour (AID 1224874); conditions: RealTime-Glo luminescence; max response: stronger effect = lower value; also: nearly all actives have a fitted effect of over 50% in size; also: potency is read from the fitted curve at half-maximal effect
Method in brief: (§2)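 Cells were seeded together with NanoLuc luciferase and a prosubstrate that viable cells reduce to a luciferase substrate. After a 5 h incubation at 37 C/5% CO2, compounds were added and luminescence was measured repeatedly during 40 h of treatment.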

[3] = A CellTox Green Cytotoxicity Assay to monitor cytotoxicity in HEK293 cells - 24 hour (AID 1224875); also: nearly all actives have a fitted effect of over 45% in size; also: potency is read from the fitted curve at half-maximal effect; as to activity change: series mostly up to about 77 µM
Method in brief: as §1

[4] = A CellTox Green Cytotoxicity Assay to monitor cytotoxicity in HepG2 cells - 16 hour (AID 1224876); also: nearly all actives have a fitted effect of over 45% in size; also: potency is read from the fitted curve at half-maximal effect
Method in brief: (§3)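 Read-out is fluorescence of a cyanine dye excluded from live cells that stains DNA of dead HepG2 cells, with signal proportional to cytotoxicity. Plates were read at 0, 8, 16, 24, 32 and 40 h after compound addition.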

[5] = qHTS RealTime-Glo MT Cell Viability Assay in HepG2 cells - 32 hour (AID 1224877); also: nearly all actives have a fitted effect of over 55% in size; also: potency is read from the fitted curve at half-maximal effect
Method in brief: (§4)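 Viability was tracked continuously by NanoLuc luminescence from prosubstrate reduced by living HepG2 cells, at successive time points over 40 h of compound exposure. Cells with reagent were preincubated 5 h at 37 °C before compound addition.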

[6] = A CellTox Green Cytotoxicity Assay to monitor cytotoxicity in HepG2 cells - 24 hour (AID 1224878); also: nearly all actives have a fitted effect of over 45% in size; also: potency is read from the fitted curve at half-maximal effect
Method in brief: as §3

[7] = A CellTox Green Cytotoxicity Assay to monitor cytotoxicity in HepG2 cells - 40 hour (AID 1224879); also: nearly all actives have a fitted effect of over 40% in size; also: potency is read from the fitted curve at half-maximal effect
Method in brief: as §3

[8] = qHTS RealTime-Glo MT Cell Viability Assay in HEK293 cells - 0 hour (AID 1224880)
Method in brief: as §2

[9] = A CellTox Green Cytotoxicity Assay to monitor cytotoxicity in HEK293 cells - 32 hour (AID 1224881); also: nearly all actives have a fitted effect of over 40% in size; also: potency is read from the fitted curve at half-maximal effect
Method in brief: as §1

[10] = A CellTox Green Cytotoxicity Assay to monitor cytotoxicity in HepG2 cells - 0 hour (AID 1224882); also: nearly all actives have a fitted effect of over 35% in size
Method in brief: as §3

[11] = A CellTox Green Cytotoxicity Assay to monitor cytotoxicity in HepG2 cells - 32 hour (AID 1224883); also: nearly all actives have a fitted effect of over 50% in size; also: potency is read from the fitted curve at half-maximal effect
Method in brief: as §3

[12] = A CellTox Green Cytotoxicity Assay to monitor cytotoxicity in HEK293 cells - 8 hour (AID 1224884); also: nearly all actives have a fitted effect of over 35% in size; also: potency is read from the fitted curve at half-maximal effect
Method in brief: as §1

[13] = qHTS RealTime-Glo MT Cell Viability Assay in HepG2 cells - 16 hour (AID 1224885); also: nearly all actives have a fitted effect of over 50% in size; also: potency is read from the fitted curve at half-maximal effect
Method in brief: as §4

[14] = qHTS RealTime-Glo MT Cell Viability Assay in HEK293 cells - 24 hour (AID 1224886); also: nearly all actives have a fitted effect of over 50% in size; also: potency is read from the fitted curve at half-maximal effect; as to activity change, negative = cytotoxicity: top concentration of the series differs between compounds
Method in brief: (§5)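 Viability tracked continuously by luminescence as live cells reduce a prosubstrate for NanoLuc; HEK293 cells preincubated 5 h, compound-treated at 37 C, and read at 0, 8, 16, 24, 32 and 40 h.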

[15] = qHTS RealTime-Glo MT Cell Viability Assay in HEK293 cells - 8 hour (AID 1224887); also: nearly all actives have a fitted effect of over 50% in size; also: potency is read from the fitted curve at half-maximal effect; as to activity change, negative = cytotoxicity: top concentration of the series differs between compounds
Method in brief: as §2

[16] = A CellTox Green Cytotoxicity Assay to monitor cytotoxicity in HEK293 cells - 16 hour (AID 1224888); also: nearly all actives have a fitted effect of over 35% in size; also: potency is read from the fitted curve at half-maximal effect
Method in brief: as §1

[17] = qHTS RealTime-Glo MT Cell Viability Assay in HepG2 cells - 0 hour (AID 1224889); also: nearly all actives have a fitted effect of over 50% in size
Method in brief: as §4

[18] = A CellTox Green Cytotoxicity Assay to monitor cytotoxicity in HepG2 cells - 8 hour (AID 1224890); also: nearly all actives have a fitted effect of over 45% in size; also: potency is read from the fitted curve at half-maximal effect
Method in brief: as §3

[19] = qHTS RealTime-Glo MT Cell Viability Assay in HepG2 cells - 8 hour (AID 1224873); also: nearly all actives have a fitted effect of over 55% in size
Method in brief: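 HepG2 cells (600/well) mixed with RealTime-Glo MT reagent, settled 5 h at 37 C/5% CO2 before compound addition. Nonlytic NanoLuc luminescence from viable-cell prosubstrate reduction read repeatedly during 40 h treatment at 37 C.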

[20] = qHTS RealTime-Glo MT Cell Viability Assay in HEK293 cells - 16 hour (AID 1224872); also: nearly all actives have a fitted effect of over 50% in size; also: potency is read from the fitted curve at half-maximal effect; as to activity change, negative = cytotoxicity: top concentration of the series differs between compounds
Method in brief: as §5

## C[C@@H]1C[C@@H]([C@H](O)CC2CC(=O)NC(=O)C2)C(=O)[C@@H](C)C1
[1]
  Potency: inactive and 19.5 µM (active)
[2]
  Potency: 387 nM (active) and 245 nM (active) and 169 nM (active)
[3]
  Potency: inactive
[4]
  Potency: inactive
[5]
  Potency: inactive
[6]
  Potency: inactive
[7]
  Potency: inactive
[8]
  outcome: inactive
[9]
  Potency: inactive
[10]
  Potency: inactive
[11]
  Potency: inactive
[12]
  Potency: inactive
[13]
  Potency: inactive
[14]
  Potency: 434 nM (active) and 245 nM (active) and 169 nM (active)
[15]
  Potency: inactive
[16]
  Potency: inactive
[17]
  outcome: inactive
[18]
  Potency: inactive

## COP(=O)(OC)OC(Br)C(Cl)(Cl)Br (stereo not given)
[19]
  Potency: inactive
[3]
  Potency: inactive
[4]
  Potency: inactive
[5]
  Potency: inactive
[6]
  Potency: inactive
[7]
  Potency: inactive
[8]
  outcome: inactive
[9]
  Potency: inactive
[10]
  Potency: inactive
[11]
  Potency: inactive
[12]
  Potency: inactive
[13]
  Potency: inactive
[15]
  Potency: inactive
[16]
  Potency: inactive
[17]
  outcome: inactive

## CCCCCCCCCCCCN=C(N)N
[1]
  cytotoxicity increase: 10.9% [at 2.72 µM] (inactive)
[19]
  viability change, negative = cytotoxic: -3.99% [at 2.72 µM] (inactive)
[2]
  Potency: 1.07 µM (active)
[3]
  activity change: 11.7% [at 2.72 µM, stronger effect = higher value] (inactive)
[4]
  cytotoxicity increase: -5.75% [at 2.72 µM] (inactive)
[5]
  activity change, negative = cytotoxic: -5.5% [at 2.72 µM] (inactive)
[6]
  cytotoxicity: -6.79% [at 2.72 µM] (inactive)
[7]
  cytotoxicity increase: -4.41% [at 2.72 µM] (inactive)
[8]
  activity change, negative = cytotoxicity: 2.39% [at 2.72 µM] (inactive)
[9]
  cytotoxicity increase: 11.7% [at 2.72 µM] (inactive)
[10]
  cytotoxicity: -4.6% [at 2.72 µM] (inactive)
[11]
  cytotoxicity increase: -4.96% [at 2.72 µM] (inactive)
[12]
  cytotoxicity increase: 4.34% [at 2.72 µM] (inactive)
[13]
  activity change, negative = cytotoxic: -5.38% [at 2.72 µM] (inactive)
[16]
  activity change: 7.85% [at 2.72 µM, stronger effect = higher value] (inactive)
[18]
  cytotoxicity increase: -0.515% [at 2.72 µM] (inactive)

## c1ccc2c(c1)sc1ccccc12
[20]
  Potency: inactive
[19]
  Potency: inactive
[2]
  max response: 0.709% (inactive) and -2.64% (inactive)
[3]
  Potency: inactive
[4]
  Potency: inactive
[5]
  Potency: inactive
[6]
  Potency: inactive
[7]
  Potency: inactive
[8]
  outcome: inactive
[9]
  Potency: inactive
[10]
  Potency: inactive
[12]
  Potency: inactive
[13]
  Potency: inactive
[14]
  Potency: inactive
[15]
  Potency: inactive
[16]
  Potency: inactive
[18]
  Potency: inactive

## C#C[C@]1(O)CC[C@H]2[C@@H]3CCC4=CC(=O)CCC4=C3C=C[C@@]21CC
[1]
  Potency: inactive
[3]
  Potency: inactive
[4]
  Potency: inactive
[5]
  Potency: inactive
[6]
  Potency: inactive
[7]
  Potency: inactive
[8]
  outcome: inactive
[9]
  Potency: inactive
[10]
  Potency: inactive
[12]
  Potency: inactive
[13]
  Potency: inactive
[15]
  Potency: inactive
[16]
  Potency: inactive
[17]
  outcome: inactive
[18]
  Potency: inactive

## Clc1ccc2ccccc2c1
[19]
  Potency: inactive
[3]
  Potency: 50.5 µM (active)
[4]
  Potency: inactive
[5]
  Potency: inactive
[6]
  Potency: inactive
[7]
  Potency: inactive
[8]
  outcome: inactive
[9]
  Potency: 50.5 µM (active)
[10]
  Potency: inactive
[11]
  Potency: inactive
[13]
  Potency: inactive
[17]
  outcome: inactive
[18]
  Potency: inactive

## C[C@H]1[C@@H]2Cc3ccc(O)cc3[C@@]1(C)CCN2C
[20]
  Potency: inactive
[19]
  Potency: inactive
[2]
  max response: -5.05% (inactive)
[3]
  Potency: inactive
[4]
  Potency: inactive
[5]
  Potency: inactive
[6]
  Potency: inactive
[7]
  Potency: inactive
[8]
  outcome: inactive
[9]
  Potency: inactive
[10]
  Potency: inactive
[11]
  Potency: inactive
[12]
  Potency: inactive
[13]
  Potency: inactive
[14]
  Potency: inactive
[15]
  Potency: inactive
[16]
  Potency: inactive
[17]
  outcome: inactive
[18]
  Potency: inactive

## CCCCCCCCn1sccc1=O
[1]
  Potency: 55.1 µM (active) and 20.4 µM (active)
[20]
  Potency: 13.8 µM (active) and 14.5 µM (active)
[2]
  Potency: 11 µM (active) and 12.9 µM (active)
[3]
  Potency: 55.1 µM (active) and 40.8 µM (active)
[4]
  Potency: 55.1 µM (active) and 25.7 µM (active)
[5]
  Potency: 43.7 µM (active) and 16.2 µM (active)
[6]
  Potency: 49.1 µM (active) and 25.7 µM (active)
[7]
  Potency: 43.7 µM (active) and 20.4 µM (active)
[9]
  Potency: 55.1 µM (active) and 25.7 µM (active)
[10]
  Potency: inactive
[11]
  Potency: 43.7 µM (active) and 22.9 µM (active)
[12]
  Potency: 36.3 µM (active)
[13]
  Potency: 43.7 µM (active) and 16.2 µM (active)
[14]
  Potency: 12.3 µM (active) and 12.9 µM (active)
[15]
  Potency: 39 µM (active) and 40.8 µM (active)
[16]
  Potency: 51.3 µM (active)
[17]
  outcome: inactive

## CCCCCCCCCCCCCCCl
[1]
  Potency: inactive
[20]
  Potency: inactive
[2]
  max response: 1.34% (inactive)
[3]
  Potency: inactive
[4]
  Potency: inactive
[5]
  Potency: inactive
[6]
  Potency: inactive
[7]
  Potency: inactive
[8]
  outcome: inactive
[9]
  Potency: inactive
[10]
  Potency: inactive
[12]
  Potency: inactive
[13]
  Potency: inactive
[14]
  Potency: inactive
[15]
  Potency: inactive
[16]
  Potency: inactive
[18]
  Potency: inactive

## CCCC[P+](CC)(CCCC)CCCC (tested in a mixture with another compound)
[1]
  Potency: inactive
[19]
  Potency: inactive
[4]
  Potency: inactive
[5]
  Potency: inactive
[6]
  Potency: inactive
[7]
  Potency: inactive
[8]
  outcome: inactive
[10]
  Potency: inactive
[12]
  Potency: inactive
[13]
  Potency: inactive
[15]
  Potency: inactive
[17]
  outcome: inactive
[18]
  Potency: inactive

## OCC1CO1 (stereo not given)
[1]
  Potency: inactive
[20]
  Potency: inactive
[2]
  max response: 0.843% (inactive) and 1.08% (inactive)
[3]
  Potency: inactive
[5]
  Potency: inactive
[6]
  Potency: 44.4 µM (active)
[8]
  outcome: inactive
[9]
  Potency: inactive
[12]
  Potency: 44.4 µM (active) and inactive
[13]
  Potency: inactive
[14]
  Potency: inactive
[15]
  Potency: inactive
[16]
  Potency: inactive
[17]
  outcome: inactive

## CC(C)CCON=O
[20]
  Potency: inactive
[19]
  Potency: inactive
[2]
  max response: 0.253% (inactive)
[4]
  Potency: inactive
[5]
  Potency: inactive
[6]
  Potency: inactive
[7]
  Potency: inactive
[8]
  outcome: inactive
[10]
  Potency: inactive
[11]
  Potency: inactive
[12]
  Potency: inactive
[13]
  Potency: inactive
[15]
  Potency: inactive
[17]
  outcome: inactive
[18]
  Potency: inactive

## Nc1ccc2c(c1)Cc1ccccc1-2
[1]
  Potency: inactive
[19]
  Potency: inactive
[3]
  Potency: inactive
[4]
  Potency: inactive
[5]
  Potency: inactive
[6]
  Potency: inactive
[7]
  Potency: inactive
[8]
  outcome: inactive
[9]
  Potency: inactive
[10]
  Potency: inactive
[12]
  Potency: inactive
[13]
  Potency: inactive
[15]
  Potency: inactive
[16]
  Potency: inactive
[17]
  outcome: inactive
[18]
  Potency: inactive

## [Cl-].[Cl-].[Hg+2]
[1]
  Potency: 21.8 µM (active) and 3.89 µM (active)
[2]
  Potency: 2.45 µM (active)
[3]
  Potency: 21.8 µM (active) and 8.71 µM (active)
[4]
  Potency: 38.7 µM (active) and 3.89 µM (active)
[5]
  Potency: 54.7 µM (active) and 3.47 µM (active)
[6]
  Potency: 24.4 µM (active) and 3.89 µM (active)
[7]
  Potency: 24.4 µM (active) and 2.45 µM (active)
[8]
  outcome: inactive
[9]
  Potency: 21.8 µM (active) and 6.92 µM (active)
[10]
  Potency: inactive
[11]
  Potency: 24.4 µM (active) and 3.09 µM (active)
[12]
  Potency: inactive and 15.5 µM (active)
[13]
  Potency: 48.8 µM (active) and 3.89 µM (active)
[16]
  Potency: 38.7 µM (active) and 11 µM (active)
[18]
  Potency: 48.8 µM (active) and 4.9 µM (active)
